These results are taken from PubChem BioAssay.

Activity calls are given as the source filed them.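 How the source made its calls, unless noted: active means compound raises insulin release from rat beta cells at 5 mM glucose, no numeric limit stated; inactive means the rest.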

Assay [1] can be described thus: Wnt pathway potentiators raising nuclear beta-catenin – imaging, WNT3A-conditioned medium, mouse C2C12, NPC library, primary screen (AID 1117326; in the data active means nuclear beta-catenin stimulation mostly above about 4.2%, no sharp cut-off; inactive means mostly below about 10%; further: reference of the scale not given here). Particulars: stronger effect = higher value.
A short description of assay [2]: stimulators of insulin release from INS-1E, primary screen, cell-based, 5 mM glucose, NPC library (AID 1117329). Further: reference of the scale not given here. Particulars: rat INS-1E insulin secretion, at 10 µM, stronger effect = higher value.
The nature of assay [3]: growth inhibition of GSK3B-pretreated HCT116 cells – cell-based, CellTiter-Glo, 0.2 to 20 µM (AID 1117336;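 active means compounds lowering colon cancer cell viability after pretreatment blocking the GSK3B kinase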). Particulars: HCT116 viability after GSK3B inhibitor, at 20 µM, stronger effect = higher value. For orientation: In ATP-based viability assays light output follows the ATP content of the culture.
Assay [4] in a line: inhibition of endothelial tube formation, primary screen, imaging, VEGF stimulated, CD31 staining, tube area, NPC library (AID 1117340;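 active means compound that reduces growth-factor-driven endothelial tube area in a mixed cell culture, no cutoff stated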). Particulars: VEGF-stimulated ADSC/ECFC co-culture, at 10 µM, stronger effect = higher value.
Assay [5] can be described thus: GLP1 release stimulators, primary, NCI-H716, NPC library (AID 1117341;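 active means compound raises GLP1 secretion from the human gut endocrine cells, with no numeric limit stated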; further: reference of the scale not given here). Particulars: NCI-H716 cells, at 10 µM, stronger effect = higher value.
Assay [6] can be described thus: HCT116 colon cancer cell growth inhibition, primary screen, CellTiter-Glo luminescence, NPC library (AID 1117342;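 active means compounds that lower survival of HCT116 colon cancer cells in the luminescence readout, no numeric limit stated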). Particulars: at 20 µM (top of the series).
The nature of assay [7]: reduced SW480 viability measured with CellTiter-Glo, NPC library, primary (AID 1117343;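 active means compounds that lower viability of the colon cancer cells in the luminescence readout, with no numeric limit stated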). Particulars: CellTiter-Glo luminescence; at 20 µM (top of the series).
A short description of assay [8]: NPC library primary testing for decreased DLD-1 cell viability via CellTiter-Glo (AID 1117346;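 active means compounds that lower survival of DLD-1 colon cancer cells in the luminescence readout, no cutoff given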). To be noted: DLD-1 viability, CellTiter-Glo luminescence; at 20 µM (top of the series).

Consider `NS(=O)(=O)c1cc(C(=O)NN2C[C@H]3[C@H]4CCC(C4)[C@H]3C2)ccc1Cl`, for which the nuclear beta-catenin stimulation in assay [1] (at 10 µM) was -1.3% (inactive); in assay [1] (stimulation, at 2 µM), 2.2%. The insulin secretion stimulation in assay [2] is -3.6% (inactive). In addition, the viability decrease in assay [3] was -4.2% (inactive). Also, in assay [4], the tube area decrease was -14.3% (inactive). In assay [5], the GLP1 secretion stimulation was -0.6% (inactive). Moreover, the inhibition of viability in assay [6] was 10.3% (inactive). The values for the viability decrease (inhibition) in assay [7] and in assay [8] were -2.9% (inactive) and -6.4% (inactive), respectively.
In the case of `CCNC(=O)NCCCOc1cccc(CN2CCCCC2)c1`, the nuclear beta-catenin stimulation in assay [1] (at 10 µM) was -0.4% (inactive); in assay [1] (stimulation, at 2 µM) it was -1.5%. In addition, in assay [2], the insulin secretion stimulation was 4.7% (inactive). Also, in assay [3], the viability decrease is 1.2% (inactive). For the same compound, in assay [4], the tube area decrease was 0.6% (inactive). For the same compound, in assay [5], the GLP1 secretion stimulation was -0.5% (inactive). Also, the inhibition of viability in assay [6] was 5% (inactive). For the same compound, the viability decrease (inhibition) in assay [7] was -19.1% (inactive); in assay [8], -12.6% (inactive).
For the compound `O=C(Nc1ccc(Oc2ccc(Cl)cc2)c(Cl)c1)c1cc(I)cc(I)c1O`, the nuclear beta-catenin stimulation is 6.2% (inactive) in assay [1] (at 10 µM) and 1.3% in assay [1] (stimulation, at 2 µM). For the same compound, the insulin secretion stimulation in assay [2] is 0.2% (inactive). Moreover, in assay [3], the viability decrease was 122% (active). Also, the tube area decrease in assay [4] is 109% (active). In addition, in assay [5], the GLP1 secretion stimulation is 29.8% (active). Further, the inhibition of viability in assay [6] was 128% (active). In addition, the viability decrease (inhibition) in assay [7] was 161% (active); in assay [8] it was 102% (active).
Take `Cc1cnc(NS(=O)(=O)c2ccc(N)cc2)nc1`: the nuclear beta-catenin stimulation in assay [1] (at 10 µM) was 1.1% (inactive); in assay [1] (stimulation, at 2 µM), -0.7%. In assay [2], the insulin secretion stimulation is 1.8% (inactive). Also, the viability decrease in assay [3] was 7.4% (inactive). Also, in assay [4], the tube area decrease was -8.2% (inactive). In addition, the GLP1 secretion stimulation in assay [5] was -0.6% (inactive). Further, the inhibition of viability in assay [6] is -6.6% (inactive). Also, the viability decrease (inhibition) in assay [7] was 7.7% (inactive); in assay [8], 6.6% (inactive).
For the compound `CC(C)(C)c1nnc(NS(=O)(=O)c2ccccc2)s1`, the nuclear beta-catenin stimulation is 0.7% (inactive) in assay [1] (at 10 µM) and 1.5% in assay [1] (stimulation, at 2 µM). Also, the insulin secretion stimulation in assay [2] is 33.5% (active). The viability decrease in assay [3] is -0.1% (inactive). In assay [4], the tube area decrease was 17.7% (inactive). Further, in assay [5], the GLP1 secretion stimulation was -0.5% (inactive). Moreover, the inhibition of viability in assay [6] is -5.8% (inactive). Moreover, the viability decrease (inhibition) was -1.2% (inactive) in assay [7] and -7% (inactive) in assay [8].
`O=C(CCCN1CCN(c2ccc(F)cc2)CC1)NC1c2ccccc2CSc2ccccc21` (stereo unspecified): the nuclear beta-catenin stimulation in assay [1] (at 10 µM) is 1.8% (inactive); in assay [1] (stimulation, at 2 µM), 1.3%. Also, the insulin secretion stimulation in assay [2] was -0.2% (inactive). Moreover, the viability decrease in assay [3] is 53.5% (active). Also, the tube area decrease in assay [4] is 32.7% (inactive). For the same compound, the GLP1 secretion stimulation in assay [5] is 3.7% (inactive). In addition, the inhibition of viability in assay [6] was 47.5% (inactive). In addition, the viability decrease (inhibition) in assay [7] is 27.4% (inactive); in assay [8] it was 14.8% (inactive).
As for `CC[C@@]1(O)C(=O)OCc2c1cc1n(c2=O)Cc2c-1nc1ccccc1c2/C=N/OC(C)(C)C`, the nuclear beta-catenin stimulation was 38.7% (active) in assay [1] (at 10 µM) and 59.7% in assay [1] (stimulation, at 2 µM). Moreover, the insulin secretion stimulation in assay [2] is 2.9% (inactive). The viability decrease in assay [3] was -17.1% (active). Also, the tube area decrease in assay [4] was 59.9% (active). Moreover, the GLP1 secretion stimulation in assay [5] is 14.3% (inactive). Besides, in assay [6], the inhibition of viability is 35% (active). In addition, the viability decrease (inhibition) in assay [7] was 64.5% (active); in assay [8], 76.5% (active).
Turning to `CC(C)NC(=O)c1ccc(C=O)cc1`, the nuclear beta-catenin stimulation was 0% (inactive) in assay [1] (at 10 µM) and -0.8% in assay [1] (stimulation, at 2 µM). In assay [2], the insulin secretion stimulation is -0.75% (inactive). Moreover, in assay [3], the viability decrease is 18.8% (inactive). In assay [4], the tube area decrease is -7.2% (inactive). The GLP1 secretion stimulation in assay [5] is 2.1% (inactive). In assay [6], the inhibition of viability was -5.1% (inactive). The viability decrease (inhibition) is -15.1% (inactive) in assay [7] and -5.8% (inactive) in assay [8].
As to `O=C(Nc1ncc([N+](=O)[O-])s1)c1cccs1`, the nuclear beta-catenin stimulation in assay [1] (at 10 µM) was -2.8% (inactive); in assay [1] (stimulation, at 2 µM) it was -1.2%. For the same compound, the insulin secretion stimulation in assay [2] was -0.4% (inactive). In addition, the viability decrease in assay [3] was 45.8% (inactive). The tube area decrease in assay [4] was 46.3% (active). In addition, in assay [5], the GLP1 secretion stimulation is -0.9% (inactive). Further, the inhibition of viability in assay [6] was 41.2% (inactive). Besides, the viability decrease (inhibition) in assay [7] was 43.6% (inactive); in assay [8], 67.5% (active).
On to `CC(O)COc1ccccc1` (stereo unspecified), for which the nuclear beta-catenin stimulation in assay [1] (at 10 µM) was -0.1% (inactive); in assay [1] (stimulation, at 2 µM) it was 1.5%. Also, the insulin secretion stimulation in assay [2] was -0.2% (inactive). Also, the viability decrease in assay [3] is -28.5% (inactive). The tube area decrease in assay [4] was 11.1% (inactive). Besides, in assay [5], the GLP1 secretion stimulation was 0.5% (inactive). Further, the inhibition of viability in assay [6] is -11.1% (inactive). Besides, the viability decrease (inhibition) in assay [7] is -146% (inactive); in assay [8], -19.2% (inactive).
As for `COc1ccc(C=CC(=O)O)cc1`, the nuclear beta-catenin stimulation is -1.4% (inactive) in assay [1] (at 10 µM) and 0% in assay [1] (stimulation, at 2 µM). Further, in assay [2], the insulin secretion stimulation was 1% (inactive). Besides, the viability decrease in assay [3] is -39% (inactive). Also, the tube area decrease in assay [4] was 4.7% (inactive). In addition, the GLP1 secretion stimulation in assay [5] was -4.2% (inactive). In addition, the inhibition of viability in assay [6] is 2.2% (inactive). Also, the values for the viability decrease (inhibition) in assay [7] and in assay [8] were -6.4% (inactive) and -5.9% (inactive), respectively.
Take `CCCOc1ccc2c(c1)CC[C@@H]1[C@@H]2CC[C@]2(C)C(OC)CC[C@@H]12` (stereo partly specified): the nuclear beta-catenin stimulation was 0.5% (inactive) in assay [1] (at 10 µM) and 0% in assay [1] (stimulation, at 2 µM). Also, the insulin secretion stimulation in assay [2] is -0.1% (inactive). Besides, the viability decrease in assay [3] is 69.6% (active). In assay [4], the tube area decrease was -3.1% (inactive). The GLP1 secretion stimulation in assay [5] was -0.8% (inactive). In addition, in assay [6], the inhibition of viability is 56% (active). Besides, the results for the viability decrease (inhibition) in assay [7] and in assay [8] were 103% (active) and 40.8% (inactive), respectively.
Take `CN(C)C(=S)SC(=S)N(C)C`: the nuclear beta-catenin stimulation in assay [1] (at 10 µM) was 31.6% (inactive); in assay [1] (stimulation, at 2 µM), 11.3%. Moreover, the insulin secretion stimulation in assay [2] is -0.3% (inactive). For the same compound, the viability decrease in assay [3] is -6.55% (inactive). Besides, the tube area decrease in assay [4] is -36.6% (inactive). Further, in assay [5], the GLP1 secretion stimulation is 4.1% (inactive). Besides, in assay [6], the inhibition of viability was 11.5% (inactive). Further, the viability decrease (inhibition) in assay [7] was 35.3% (inactive); in assay [8] it was 0.2% (inactive).
On to `CCCCCCCCCCCCCCCCCC(=O)O`, for which the nuclear beta-catenin stimulation in assay [1] (at 10 µM) is 0.8% (inactive); in assay [1] (stimulation, at 2 µM), 0.7%. Also, the insulin secretion stimulation in assay [2] is -1.2% (inactive). Besides, in assay [3], the viability decrease was -8.8% (inactive). The tube area decrease in assay [4] was -12.7% (inactive). Further, the GLP1 secretion stimulation in assay [5] is -0.3% (inactive). Also, the inhibition of viability in assay [6] was 1.8% (inactive). For the same compound, the viability decrease (inhibition) is 18.8% (inactive) in assay [7] and -6.85% (inactive) in assay [8].
